Positions count from the first letter of the chain named.
Columns and labels:
Test in all cases: PBM; 200 nM protein, PBS
Settings in all cases: dsDNA, one strand shown
VENTX [1] = target: T1, VENTX (Homo sapiens, UniProt O95231 78-163, R121Q)
T1 sequence: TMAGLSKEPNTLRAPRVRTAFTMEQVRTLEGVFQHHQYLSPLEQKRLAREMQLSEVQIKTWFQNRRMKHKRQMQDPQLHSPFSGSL

HOXA4 [2] = target: HOXA4 (Homo sapiens, UniProt Q00056 201-287, W262R)
HOXA7 [3] = target: HOXA7 (Homo sapiens, UniProt P31268 116-202)
ALX4 = ALX4 (Homo sapiens, UniProt Q9H161 200-286)
Sequence of ALX4 (Q9H161 200-286): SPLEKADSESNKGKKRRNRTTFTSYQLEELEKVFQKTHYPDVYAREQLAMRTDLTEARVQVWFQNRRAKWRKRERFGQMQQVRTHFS

PRRX1 [4] = target: PRRX1 (Homo sapiens, UniProt P54821 80-166, F113S)
Sequence of PRRX1 (Homo sapiens, UniProt P54821 80-166, F113S) (P54821 80-166 F113S): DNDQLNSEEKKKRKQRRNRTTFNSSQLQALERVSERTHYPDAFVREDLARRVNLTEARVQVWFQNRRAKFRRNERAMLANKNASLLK

VENTX [5] = target: T2, VENTX (Homo sapiens, UniProt O95231 78-163, Y115F)
T2 sequence: T1 sequence with Y38F, Q44R

HOXB6 = HOXB6 (Homo sapiens, UniProt P17509 132-218, K202E)
Sequence of HOXB6 (P17509 132-218 K202E): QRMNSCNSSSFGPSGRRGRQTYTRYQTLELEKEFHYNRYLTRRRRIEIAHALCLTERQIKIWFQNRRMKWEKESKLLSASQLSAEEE

HOXA2 [6] = target: HOXA2 (Homo sapiens, UniProt O43364 129-215, R185T)
Sequence of HOXA2 (Homo sapiens, UniProt O43364 129-215, R185T) (O43364 129-215 R185T): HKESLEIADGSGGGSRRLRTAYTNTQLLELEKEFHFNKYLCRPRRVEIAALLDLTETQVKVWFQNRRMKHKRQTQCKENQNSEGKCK

HOXA4 [7] = target: HOXA4 (Homo sapiens, UniProt Q00056 201-287, R217L)
Sequence of HOXA4 (Homo sapiens, UniProt Q00056 201-287, R217L) (Q00056 201-287 R217L): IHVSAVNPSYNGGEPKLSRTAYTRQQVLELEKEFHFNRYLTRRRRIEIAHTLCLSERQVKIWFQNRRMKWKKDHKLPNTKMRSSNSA

HOXB4 = HOXB4 (Homo sapiens, UniProt P17483 148-234, V174I)
Sequence of HOXB4 (P17483 148-234 V174I): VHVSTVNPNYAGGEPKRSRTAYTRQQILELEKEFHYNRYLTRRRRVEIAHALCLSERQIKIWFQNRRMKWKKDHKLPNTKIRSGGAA

PAX4 = target: T3, PAX4 (Homo sapiens, UniProt O43316 9-242, R200Q)
T3 sequence: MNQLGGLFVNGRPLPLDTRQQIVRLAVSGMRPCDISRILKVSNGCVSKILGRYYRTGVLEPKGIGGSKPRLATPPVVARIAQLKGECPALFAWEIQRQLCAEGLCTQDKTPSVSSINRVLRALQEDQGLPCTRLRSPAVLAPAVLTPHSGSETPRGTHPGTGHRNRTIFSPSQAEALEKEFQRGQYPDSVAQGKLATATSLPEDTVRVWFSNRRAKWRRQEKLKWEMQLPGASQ

HOXA2 [8] = target: HOXA2 (Homo sapiens, UniProt O43364 129-215, R185K)
Sequence of HOXA2 (Homo sapiens, UniProt O43364 129-215, R185K) (O43364 129-215 R185K): as the sequence (O43364 129-215 R185T) above, with T57K counted along it

HOXA4 [9] = target: HOXA4 (Homo sapiens, UniProt Q00056 201-287)
Sequence of HOXA4 (Homo sapiens, UniProt Q00056 201-287) (Q00056 201-287): as the sequence (Q00056 201-287 R217L) above, with L17R counted along it

MSX2 [10] = target: MSX2 (Homo sapiens, UniProt P35548 130-214)
Sequence of MSX2 (Homo sapiens, UniProt P35548 130-214) (P35548 130-214): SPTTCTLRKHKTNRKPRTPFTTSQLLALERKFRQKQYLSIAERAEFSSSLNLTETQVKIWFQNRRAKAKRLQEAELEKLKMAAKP

MSX2 [11] = target: MSX2 (Homo sapiens, UniProt P35548 130-214, F161Y)
Sequence of MSX2 (Homo sapiens, UniProt P35548 130-214, F161Y) (P35548 130-214 F161Y): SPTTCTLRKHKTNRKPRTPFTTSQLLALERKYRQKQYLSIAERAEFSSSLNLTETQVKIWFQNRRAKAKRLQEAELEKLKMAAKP

VAX1 [12] = target: VAX1 (Homo sapiens, UniProt Q5SQQ9 86-172, T142I)
Sequence of VAX1 (Homo sapiens, UniProt Q5SQQ9 86-172, T142I) (Q5SQQ9 86-172 T142I): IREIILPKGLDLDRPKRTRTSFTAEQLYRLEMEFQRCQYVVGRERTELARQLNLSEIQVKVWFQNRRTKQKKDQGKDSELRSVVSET

HOXA7 [13] = target: HOXA7 (Homo sapiens, UniProt P31268 116-202, W177C)
Sequence of HOXA7 (Homo sapiens, UniProt P31268 116-202, W177C) (P31268 116-202 W177C): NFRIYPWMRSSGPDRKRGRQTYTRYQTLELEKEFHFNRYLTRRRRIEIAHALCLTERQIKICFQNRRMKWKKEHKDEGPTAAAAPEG

HOXA4 [14] = target: HOXA4 (Homo sapiens, UniProt Q00056 201-287, W262F)
Sequence of HOXA4 (Homo sapiens, UniProt Q00056 201-287, W262F) (Q00056 201-287 W262F): as the sequence (Q00056 201-287 R217L) above, with L17R, W62F counted along it

PRRX1 [15] = target: PRRX1 (Homo sapiens, UniProt P54821 80-166)
Sequence of PRRX1 (Homo sapiens, UniProt P54821 80-166) (P54821 80-166): as the sequence (P54821 80-166 F113S) above, with S34F counted along it

VAX1 [16] = target: VAX1 (Homo sapiens, UniProt Q5SQQ9 86-172, K157R)
Sequence of VAX1 (Homo sapiens, UniProt Q5SQQ9 86-172, K157R) (Q5SQQ9 86-172 K157R): as the sequence (Q5SQQ9 86-172 T142I) above, with I57T, K72R counted along it

Sequence of HOXA4 (Homo sapiens, UniProt Q00056 201-287, W262R) (Q00056 201-287 W262R): as the sequence (Q00056 201-287 R217L) above, with L17R, W62R counted along it
Sequence of HOXA7 (Homo sapiens, UniProt P31268 116-202) (P31268 116-202): as the sequence (P31268 116-202 W177C) above, with C62W counted along it

Sequence	binding signal (VENTX [1])	binding signal (HOXA4 [2])	binding signal (HOXA7 [3])	binding signal (ALX4)	binding signal (PRRX1 [4])	binding signal (VENTX [5])	binding signal (HOXB6)	binding signal (HOXA2 [6])	binding signal (HOXA4 [7])	binding signal (HOXB4)	binding signal (PAX4)	binding signal (HOXA2 [8])	binding signal (HOXA4 [9])	binding signal (MSX2 [10])	binding signal (MSX2 [11])	binding signal (VAX1 [12])	binding signal (HOXA7 [13])	binding signal (HOXA4 [14])	binding signal (PRRX1 [15])	binding signal (VAX1 [16])
TCAATTAA	12 upbm affinity estimate (log intensity, higher = more binding, comparable within an allelic series)	10.7 upbm affinity estimate (log intensity, higher = more binding, comparable within an allelic series)	11.5 upbm affinity estimate (log intensity, higher = more binding, comparable within an allelic series)	14.1 upbm affinity estimate (log intensity, higher = more binding, comparable within an allelic series)	11.3 upbm affinity estimate (log intensity, higher = more binding, comparable within an allelic series)	11.6 upbm affinity estimate (log intensity, higher = more binding, comparable within an allelic series)	9.94 upbm affinity estimate (log intensity, higher = more binding, comparable within an allelic series)	13.1 upbm affinity estimate (log intensity, higher = more binding, comparable within an allelic series)	12.4 upbm affinity estimate (log intensity, higher = more binding, comparable within an allelic series)	14 upbm affinity estimate (log intensity, higher = more binding, comparable within an allelic series)	11.8 upbm affinity estimate (log intensity, higher = more binding, comparable within an allelic series)	13.2 upbm affinity estimate (log intensity, higher = more binding, comparable within an allelic series)	13.9 upbm affinity estimate (log intensity, higher = more binding, comparable within an allelic series)	13.9 upbm affinity estimate (log intensity, higher = more binding, comparable within an allelic series)	13.5 upbm affinity estimate (log intensity, higher = more binding, comparable within an allelic series)	13.1 upbm affinity estimate (log intensity, higher = more binding, comparable within an allelic series)	8.86 upbm affinity estimate (log intensity, higher = more binding, comparable within an allelic series)	11.8 upbm affinity estimate (log intensity, higher = more binding, comparable within an allelic series)	13.5 upbm affinity estimate (log intensity, higher = more binding, comparable within an allelic series)	13 upbm affinity estimate (log intensity, higher = more binding, comparable within an allelic series)
CCAATTAA	12.2 upbm affinity estimate (log intensity, higher = more binding, comparable within an allelic series)	10.6 upbm affinity estimate (log intensity, higher = more binding, comparable within an allelic series)	11.5 upbm affinity estimate (log intensity, higher = more binding, comparable within an allelic series)	14.3 upbm affinity estimate (log intensity, higher = more binding, comparable within an allelic series)	11.6 upbm affinity estimate (log intensity, higher = more binding, comparable within an allelic series)	11.8 upbm affinity estimate (log intensity, higher = more binding, comparable within an allelic series)	10 upbm affinity estimate (log intensity, higher = more binding, comparable within an allelic series)	12.9 upbm affinity estimate (log intensity, higher = more binding, comparable within an allelic series)	12 upbm affinity estimate (log intensity, higher = more binding, comparable within an allelic series)	13.7 upbm affinity estimate (log intensity, higher = more binding, comparable within an allelic series)	12.4 upbm affinity estimate (log intensity, higher = more binding, comparable within an allelic series)	13.1 upbm affinity estimate (log intensity, higher = more binding, comparable within an allelic series)	13.6 upbm affinity estimate (log intensity, higher = more binding, comparable within an allelic series)	14.2 upbm affinity estimate (log intensity, higher = more binding, comparable within an allelic series)	13.8 upbm affinity estimate (log intensity, higher = more binding, comparable within an allelic series)	12.7 upbm affinity estimate (log intensity, higher = more binding, comparable within an allelic series)	8.83 upbm affinity estimate (log intensity, higher = more binding, comparable within an allelic series)	11.3 upbm affinity estimate (log intensity, higher = more binding, comparable within an allelic series)	13.6 upbm affinity estimate (log intensity, higher = more binding, comparable within an allelic series)	13 upbm affinity estimate (log intensity, higher = more binding, comparable within an allelic series)
GGCAATTA	11.9 upbm affinity estimate (log intensity, higher = more binding, comparable within an allelic series)	10.5 upbm affinity estimate (log intensity, higher = more binding, comparable within an allelic series)	11.7 upbm affinity estimate (log intensity, higher = more binding, comparable within an allelic series)	13.6 upbm affinity estimate (log intensity, higher = more binding, comparable within an allelic series)		11.8 upbm affinity estimate (log intensity, higher = more binding, comparable within an allelic series)	9.93 upbm affinity estimate (log intensity, higher = more binding, comparable within an allelic series)	13 upbm affinity estimate (log intensity, higher = more binding, comparable within an allelic series)	12.1 upbm affinity estimate (log intensity, higher = more binding, comparable within an allelic series)	13.6 upbm affinity estimate (log intensity, higher = more binding, comparable within an allelic series)		13.3 upbm affinity estimate (log intensity, higher = more binding, comparable within an allelic series)	13.7 upbm affinity estimate (log intensity, higher = more binding, comparable within an allelic series)	13.9 upbm affinity estimate (log intensity, higher = more binding, comparable within an allelic series)	13.6 upbm affinity estimate (log intensity, higher = more binding, comparable within an allelic series)	13 upbm affinity estimate (log intensity, higher = more binding, comparable within an allelic series)	8.77 upbm affinity estimate (log intensity, higher = more binding, comparable within an allelic series)	11.4 upbm affinity estimate (log intensity, higher = more binding, comparable within an allelic series)		12.8 upbm affinity estimate (log intensity, higher = more binding, comparable within an allelic series)
CCAGGTCC	7.92 upbm affinity estimate (log intensity, higher = more binding, comparable within an allelic series)					7.95 upbm affinity estimate (log intensity, higher = more binding, comparable within an allelic series)		7.34 upbm affinity estimate (log intensity, higher = more binding, comparable within an allelic series)		7.79 upbm affinity estimate (log intensity, higher = more binding, comparable within an allelic series)		10.3 upbm affinity estimate (log intensity, higher = more binding, comparable within an allelic series)								
